# From PubChem BioAssay (NCI)
# About 83,000 compounds went through this panel and 20% of them were active in at least one assay; those are over-represented in the sample as a whole.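 Testing used 96-well plates and a 48-hour single-concentration exposure. Example: -40 means 40% of the starting cells died.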 Values without a mark were called inactive. Activity calls are given as the source filed them. How the source made its calls: active means growth percent below 10; inactive means the rest.
# Key:
# Test in all cases: NCI-60 one-dose screen, 48 h (100 = growth as untreated, 0 = no growth, -100 = all killed)
# Conditions in all cases: 10 µM unless noted
# RPMI-8226 leukemia = tested on: RPMI-8226 leukemia
# OVCAR-8 ovarian = tested on: OVCAR-8 ovarian
# OVCAR-4 ovarian = tested on: OVCAR-4 ovarian
# SK-OV-3 ovarian = tested on: SK-OV-3 ovarian
# IGROV1 ovarian = tested on: IGROV1 ovarian
# OVCAR-3 ovarian = tested on: OVCAR-3 ovarian
# HS 578T breast = tested on: HS 578T breast
# NCI/ADR-RES ovarian = tested on: NCI/ADR-RES ovarian
# T-47D breast = tested on: T-47D breast
# BT-549 breast = tested on: BT-549 breast
# MDA-MB-435 melanoma = tested on: MDA-MB-435 melanoma
# SW-620 colon = tested on: SW-620 colon
# MCF7 breast = tested on: MCF7 breast
# HCT-116 colon = tested on: HCT-116 colon
# HCC-2998 colon = tested on: HCC-2998 colon
# KM12 colon = tested on: KM12 colon
# OVCAR-5 ovarian = tested on: OVCAR-5 ovarian
Compound,growth (RPMI-8226 leukemia),growth (OVCAR-8 ovarian),growth (OVCAR-4 ovarian),growth (SK-OV-3 ovarian),growth (IGROV1 ovarian),growth (OVCAR-3 ovarian),growth (HS 578T breast),growth (NCI/ADR-RES ovarian),growth (T-47D breast),growth (BT-549 breast),growth (MDA-MB-435 melanoma),growth (SW-620 colon),growth (MCF7 breast),growth (HCT-116 colon),growth (HCC-2998 colon),growth (KM12 colon),growth (OVCAR-5 ovarian)
N#Cc1c(N)nc2c(C#N)c(NC(=O)c3ccccc3)nn2c1-c1ccccc1,44.1%,77%,88.8%,96.8%,59.1%,89.5%,94.7%,85.5%,68.2%,97.6%,96.7%,103%,75.8%,92.7%,103%,95.7%,–
Nc1n[nH]c2cc(F)c([C@@H]3Nc4c(F)cc5[nH]ncc5c4[C@H]4C5CCC(C5)[C@@H]34)cc12 (some centres undefined),–,29.2%,44.2%,34%,17.2%,8.71% (active),26.8%,11.8%,83.8%,-0.757% (active),-33.4% (active),26.8%,21.6%,-21.2% (active),7.27% (active),-40.5% (active),35.1%
CN(C)CCCn1c(=O)c2ccccc2c2ccccc21,–,49.8%,86.3%,92.3%,56.2%,96.5%,79.3%,78.3%,87.9%,103%,89%,42.8%,58.4%,26.5%,68.2%,75.8%,73.3%
NCCCNc1nc2ccccc2c2c(=O)c3cccc(Cl)c3sc12,–,-16.2% (active),38.2%,73%,7.81% (active),-51.5% (active),28.1%,29.2%,35.3%,76.6%,-43.3% (active),-79.4% (active),-86.6% (active),-92% (active),-94.1% (active),-72.6% (active),50%
OC(COc1ccccc1Cl)COc1ccccc1Cl,–,109%,105%,107%,96.7%,118%,102%,95.9%,97.1%,86.6%,94.8%,97.9%,94.8%,90.9%,–,99.2%,–
COc1cc(C(=O)/C=C/c2c(C(F)(F)F)nc3sccn23)cc(OC)c1OC,–,12.2%,17.8%,2.13% (active),23%,-30.6% (active),37.4%,-3.02% (active),-22.7% (active),–,12.6%,-21.2% (active),6.82% (active),-85.3% (active),-0.607% (active),-75.6% (active),15.1%
Cc1ccc(/C=C2\C(=O)N(C)c3ccc(S(=O)(=O)Nc4ccc(C(C)(C)C)cc4)cc32)s1,–,29.5%,-1.02% (active),76.4%,63.9%,11.4%,-5.78% (active),62.1%,55%,87.4%,69.1%,50.4%,54.6%,37.2%,85%,59.9%,69.4%
COC1=CC(=O)C[C@@H](C)[C@]12Oc1c(Cl)c(OC)cc(OC)c1C2=O,–,96.9%,–,99.2%,89.2%,99.8%,91.5%,75.5%,105%,78.3%,1.96% (active),81.5%,85.2%,92.4%,75.5%,65.5%,–
Cn1c(=O)c2[nH]c(NN)nc2n(C)c1=O,–,129%,116%,114%,116%,118%,122%,113%,104%,84.7%,106%,97.8%,104%,102%,–,119%,115%
Oc1ccc(CN2CCC(N3CCOCC3)CC2)c2cccnc12,–,19%,30.9%,36.1%,34.9%,29.9%,24.4%,48.3%,16.3%,29.8%,16.3%,22%,9.1% (active),9.68% (active),51.5%,20.9%,–
O=C1/C(=C\c2c[nH]c3ccccc23)c2ccccc2N1c1c(Cl)cccc1Cl,–,8.34% (active),25%,22.7%,23.9%,-27.8% (active),-11.4% (active),-8.2% (active),1.28% (active),–,-21.6% (active),5.11% (active),0.197% (active),-100% (active),-91.9% (active),-82.3% (active),-35.9% (active)
Cn1c(=O)c2c(nc(Cl)n2CCl)n(C)c1=O,–,83%,83.2%,115%,53.8%,116%,83.8%,101%,103%,61.8%,43.5%,45.9%,84.4%,95.9%,–,116%,103%
COc1ccc(-c2c(N)n[nH]c2-c2ccc(Cl)cc2O)cc1OC,–,87.1%,94.1%,102%,92.3%,95.6%,89.2%,90.4%,91.2%,105%,69.7%,102%,86%,90.1%,–,83%,72.6%
O=C(CSc1nnc(-c2ccc(NC(=O)c3cccnc3)cc2)o1)N[C@@H](Cc1ccc(O)cc1)C(=O)O,–,99.8%,120%,101%,102%,120%,96.9%,104%,86%,113%,108%,111%,105%,99.6%,108%,110%,106%
COc1ccc(C2CC(c3cccc(OC)c3)=NN2C(=O)c2cc(OC)c(OC)c(OC)c2)cc1 (centres undefined),–,43.9%,56.6%,33.7%,27.9%,-55.7% (active),-13.5% (active),-30.4% (active),29%,–,-58.8% (active),22.5%,16.2%,15.3%,-10.3% (active),15.4%,44.5%
CNc1ccc(NC)c2c1C(=O)c1ccccc1C2=O,–,71.5%,68.4%,67.4%,69%,95.4%,98.5%,88%,37.3%,75.7%,110%,92.4%,16%,78%,72.3%,64.4%,101%
O=C(/C=C/c1ccc(Cl)nc1)c1ccc(Cl)cc1Cl,–,95.6%,87.3%,106%,96.9%,78.5%,–,–,91.6%,110%,89.9%,-33.2% (active),17.1%,36.7%,114%,76.5%,91.4%
COc1ccc(-c2nc(SCCC(C)C)nc(N/N=C\c3ccccc3O)c2C#N)cc1,–,75.4%,4.04% (active),87.6%,86.7%,78.8%,63.2%,84.2%,83.9%,100%,87.8%,72.1%,79%,71%,104%,91.4%,–
